About 18,000 (4.4%) of roughly 410,000 compounds were called active. Roughly 7% stayed inconclusive and do not appear here. Cut-off read from the data, not from the text of the source: active = activity change below about -60%; inconclusive = no clear call, values can overlap the other calls; inactive = above about -39%. Shown is part of a subset that was picked to be rich in actives.
assay: qHTS Assay for inhibitors of the human cytomegalovirus (HCMV); conditions: HFF cells, HCMV-luciferase reporter, 72 h; at 57.5 µM; active compounds read low
Description: NCGC Assay Overview: Infection with human cytomegalovirus (HCMV) continues to pose significant threats for pregnant women and immunocompromised hosts. HCMV causes serious morbidity and mortality in transplant recipients, and congenital HCMV is the leading infectious cause of mental retardation and deafness in children. In the 1990s, the annual costs associated with the disease burden of congenital CMV were estimated at around $2 billion. A HCMV vaccine is not available yet and HCMV therapies result in intolerable side effects and emergence of drug resistant viruses. […] Towards this goal we have developed and characterized a luciferase HCMV reporter that was initially used in 96 well plates and then optimized to 1536-well plates for utilization in screening of the MLSMR collection, the NGCG diversity collection and the NCGC Pharmaceutical Collection of approved and investigational drugs.
NCGC Assay Protocol Summary:
This is a cell-based assay for HCMV inhibition in HFFs cells. The screening used 2 compound doses and the HCMV-luciferase at MOI of 1 PFU/cell. Cells were treated and infected with HCMV. At 72 h post infection cell lysates were collected and luciferase activity was determined using the Glomax-Multi + Detection System (Promega, Madison, WI). Data were normalized to the controls for basal activity (buffer only) and known HCMV inhibitors Salinmoycin.
1536-well assay protocol for the assay:
(1) Add 3 ul CMV/HFF cell culture. 1000 cells/well in DMEM nirmal media.
(2) Incubate 16 hr at 37C.
(3) Add 23 nl control compound, 10uM of Salinomycin.
(4) Add 23 nl compounds in DMSO solution.
(5) Add 3 ul CMV suspension. Final 1 puf/ul, Virus stock 2000pfu/ul
(6) Incubate 72 hrs at 37C.
(7) Add 4 ul OneGlo Luc Reagent.
(8) Incubate 5 min at room temperature.
% is set by controls: 0 for no effect and ±100 for the full control effect.

Compound	activity change, negative = inhibition
OCC1(Cc2ccccc2C(F)(F)F)CCN(Cc2ccncc2)CC1	71% (inactive)
Cc1ccc(C)c(NC(=O)Cn2ccn(-c3ccc(F)cc3)c(=O)c2=O)c1	-35.9% (inactive)
COC(=O)c1cc(NC(=O)c2sc3ccccc3c2Cl)cc(C(=O)OC)c1	5.87% (inactive)
CCc1ccccc1NC(=O)Cn1c(=O)n(CC2CCC(C(=O)NCCc3ccccc3)CC2)c(=O)c2ccccc21 (stereo unspecified)	17.8% (inactive)
COc1cccc(CNCCSc2nnnn2C)c1OCc1ccccc1Cl	-75.4% (active)
Cc1ccc2nc(/C(C#N)=C/c3ccccc3F)[nH]c2c1	206% (inactive)
CCOC(=O)C(CCOc1cccc(CC)c1)C(=O)OCC	-23.8% (inactive)
CC(/C=C/c1ccco1)=N/NC(=O)C1COc2ccccc2O1 (stereo unspecified)	27.4% (inactive)
CCOC(=O)c1cccc(NC(=O)c2cc(CN3CCCC3)on2)c1	88.3% (inactive)
CC(C)(C)OC(=O)N1CCC(c2c(C(=O)NCc3ccccn3)cnn2-c2ccc(F)cc2)CC1	14.7% (inactive)
Cc1nc2sc3c(c2c(=O)n1NC(=O)CCl)CCCC3	-63.7% (active)
O=C(CSc1cccc[n+]1[O-])NCCCc1ccccc1	-39.5% (inactive)
CCn1c(CNC(=O)c2ccccc2)nnc1SCC(=O)N1CCN(c2ccccc2)CC1	-25.6% (inactive)
O=C(/C=C/c1cccc([N+](=O)[O-])c1)NCCSCc1ccco1	-19.7% (inactive)
COc1ccc(Cl)cc1CSc1ncn[nH]1	-63.2% (active)
COc1cccc(C(c2nnnn2-c2ccc3c(c2)OCCO3)N2CCC3(CC2)C(=O)NCN3c2ccccc2)c1OC (stereo unspecified)	-15.1% (inactive)
CCn1c(-c2cccnc2Cl)nc2cc(C)c(C)cc21	-25.4% (inactive)
COc1ccc2[nH]c3c(c2c1)CCN(C(=O)CCC1CCCC1)C3c1ccc(F)cc1 (stereo unspecified)	-81.8% (active)
COc1ccc(CC(=O)Nc2nnc3n2CCS3)cc1OC	1.77% (inactive)
COc1ccc(-c2nc3sc(CCNS(=O)(=O)c4ccc(F)c(C)c4)c(C)n3n2)cc1	-32.9% (inactive)
Cc1ccc(-n2c(SCC(=O)NCCC3=CCCCC3)nc3n[nH]c(C)c3c2=N)cc1Cl	-93.6% (active)
Cc1[nH]n(-c2ccccc2)c(=O)c1/C=N/NC(=O)c1ccoc1C	-99.7% (active)
O=S(=O)(NCCS(=O)(=O)N1CCN(c2ccccc2)CC1)c1ccc(Cl)cc1	-35.4% (inactive)
CC(C)(C)c1ccc(C(=O)NCC(c2ccco2)S(=O)(=O)c2ccc(F)cc2)cc1 (stereo unspecified)	-16.6% (inactive)
COc1ccc(S(=O)(=O)NNC(=O)Nc2ccc(C)cc2)c(OC)c1	-7.23% (inactive)
O=C(CCNC(=O)c1ccc([N+](=O)[O-])cc1)Nc1ccccc1N1CCOCC1	-0.0167% (inactive)
